From PMC11062922 (Nature Chemical Biology, 2023)
Where two headings read alike, the source gives them in different places.

Test system: PRKD3
Conditions: read-out: apparent Kd, n = 1

Lestaurtinib
potency estimated from few doses (compound concentrations:100 nM and 1000 nM (sheet 'Lestaurtinib' of Supplementary Table 1),run:Lestaurtinib_02438_R1,Plate:MR008): 84.2 nM | potency estimated from few doses (compound concentrations:100 nM and 1000 nM (sheet 'Lestaurtinib' of Supplementary Table 1),run:Lestaurtinib_02438_R2,Plate:MR008): 51.6 nM | potency estimated from few doses (compound concentrations:100 nM and 1000 nM (sheet 'Lestaurtinib' of Supplementary Table 1),run:Lestaurtinib_02438_R3,Plate:MR008): 82.5 nM | potency estimated from few doses (compound concentrations:100 nM and 1000 nM (sheet 'Lestaurtinib' of Supplementary Table 1),run:Lestaurtinib_02443_R1,Plate:MR009): 91.7 nM | potency estimated from few doses (compound concentrations:100 nM and 1000 nM (sheet 'Lestaurtinib' of Supplementary Table 1),run:Lestaurtinib_02473_R1,Plate:MR010): 77.7 nM | potency estimated from few doses (compound concentrations:100 nM and 1000 nM (sheet 'Lestaurtinib' of Supplementary Table 1),run:Lestaurtinib_02473_R3,Plate:MR010): 79.7 nM | potency estimated from few doses (compound concentrations:100 nM and 1000 nM (sheet 'Lestaurtinib' of Supplementary Table 1),run:Lestaurtinib_02482_R1,Plate:MR011): 95.2 nM | potency estimated from few doses (compound concentrations:100 nM and 1000 nM (sheet 'Lestaurtinib' of Supplementary Table 1),run:Lestaurtinib_02482_R3,Plate:MR011): 132 nM | potency estimated from few doses (compound concentrations:100 nM and 1000 nM (sheet 'Lestaurtinib' of Supplementary Table 1),run:Lestaurtinib_02487_R1,Plate:MR012): 90.9 nM | potency estimated from few doses (compound concentrations:100 nM and 1000 nM (sheet 'Lestaurtinib' of Supplementary Table 1),run:Lestaurtinib_02487_R2,Plate:MR012): 84.9 nM | potency estimated from few doses (compound concentrations:100 nM and 1000 nM (sheet 'Lestaurtinib' of Supplementary Table 1),run:Lestaurtinib_02487_R3,Plate:MR012): 94.1 nM | potency estimated from few doses (compound concentrations:100 nM and 1000 nM (sheet 'Lestaurtinib' of Supplementary Table 1),run:Lestaurtinib_02496_R2,Plate:MR013): 79 nM | potency estimated from few doses (compound concentrations:100 nM and 1000 nM (sheet 'Lestaurtinib' of Supplementary Table 1),run:Lestaurtinib_02496_R3,Plate:MR013): 79.4 nM | potency estimated from few doses (compound concentrations:100 nM and 1000 nM (sheet 'Lestaurtinib' of Supplementary Table 1),run:Lestaurtinib_02566_R2,Plate:MR014): 57.7 nM | potency estimated from few doses (compound concentrations:100 nM and 1000 nM (sheet 'Lestaurtinib' of Supplementary Table 1),run:Lestaurtinib_02566_R3,Plate:MR014): 52.9 nM | potency estimated from few doses (compound concentrations:100 nM and 1000 nM (sheet 'Lestaurtinib' of Supplementary Table 1),run:Lestaurtinib_02572_R1,Plate:MR015): 45.9 nM | potency estimated from few doses (compound concentrations:100 nM and 1000 nM (sheet 'Lestaurtinib' of Supplementary Table 1),run:Lestaurtinib_02577_R1,Plate:MR016): 100 nM | potency estimated from few doses (compound concentrations:100 nM and 1000 nM (sheet 'Lestaurtinib' of Supplementary Table 1),run:Lestaurtinib_02577_R2,Plate:MR016): 87.6 nM | potency estimated from few doses (compound concentrations:100 nM and 1000 nM (sheet 'Lestaurtinib' of Supplementary Table 1),run:Lestaurtinib_02577_R3,Plate:MR016): 59.2 nM | potency estimated from few doses (compound concentrations:100 nM and 1000 nM (sheet 'Lestaurtinib' of Supplementary Table 1),run:Lestaurtinib_02584_R1,Plate:MR017): 95.1 nM | potency estimated from few doses (compound concentrations:100 nM and 1000 nM (sheet 'Lestaurtinib' of Supplementary Table 1),run:Lestaurtinib_02584_R2,Plate:MR017): 100 nM | potency estimated from few doses (compound concentrations:100 nM and 1000 nM (sheet 'Lestaurtinib' of Supplementary Table 1),run:Lestaurtinib_02584_R3,Plate:MR017): 113 nM | potency estimated from few doses (compound concentrations:100 nM and 1000 nM (sheet 'Lestaurtinib' of Supplementary Table 1),run:Lestaurtinib_02601_R2,Plate:MR018): 71.2 nM | potency estimated from few doses (compound concentrations:100 nM and 1000 nM (sheet 'Lestaurtinib' of Supplementary Table 1),run:Lestaurtinib_02601_R3,Plate:MR018): 77.1 nM | potency estimated from few doses (compound concentrations:100 nM and 1000 nM (sheet 'Lestaurtinib' of Supplementary Table 1),run:Lestaurtinib_02606_R1,Plate:MR019): 69.4 nM | potency estimated from few doses (compound concentrations:100 nM and 1000 nM (sheet 'Lestaurtinib' of Supplementary Table 1),run:Lestaurtinib_02606_R2,Plate:MR019): 130 nM | potency estimated from few doses (compound concentrations:100 nM and 1000 nM (sheet 'Lestaurtinib' of Supplementary Table 1),run:Lestaurtinib_02606_R3,Plate:MR019): 130 nM | potency estimated from few doses (compound concentrations:100 nM and 1000 nM (sheet 'Lestaurtinib' of Supplementary Table 1),run:Lestaurtinib_02624_R1,Plate:MR020): 67.4 nM | potency estimated from few doses (compound concentrations:100 nM and 1000 nM (sheet 'Lestaurtinib' of Supplementary Table 1),run:Lestaurtinib_02624_R2,Plate:MR020): 90.4 nM | potency estimated from few doses (compound concentrations:100 nM and 1000 nM (sheet 'Lestaurtinib' of Supplementary Table 1),run:Lestaurtinib_02624_R3,Plate:MR020): 79.8 nM | potency estimated from few doses (compound concentrations:100 nM and 1000 nM (sheet 'Lestaurtinib' of Supplementary Table 1),run:Lestaurtinib_02724_R1,Plate:MR021): 56.1 nM | potency estimated from few doses (compound concentrations:100 nM and 1000 nM (sheet 'Lestaurtinib' of Supplementary Table 1),run:Lestaurtinib_02724_R2,Plate:MR021): 71.1 nM | potency estimated from few doses (compound concentrations:100 nM and 1000 nM (sheet 'Lestaurtinib' of Supplementary Table 1),run:Lestaurtinib_02724_R3,Plate:MR021): 59.7 nM | potency estimated from few doses (compound concentrations:100 nM and 1000 nM (sheet 'Lestaurtinib' of Supplementary Table 1),run:Lestaurtinib_02741_R1,Plate:MR023): 88.2 nM | potency estimated from few doses (compound concentrations:100 nM and 1000 nM (sheet 'Lestaurtinib' of Supplementary Table 1),run:Lestaurtinib_02741_R2,Plate:MR023): 56.3 nM | potency estimated from few doses (compound concentrations:100 nM and 1000 nM (sheet 'Lestaurtinib' of Supplementary Table 1),run:Lestaurtinib_02741_R3,Plate:MR023): 88.4 nM | potency estimated from few doses (compound concentrations:100 nM and 1000 nM (sheet 'Lestaurtinib' of Supplementary Table 1),run:Lestaurtinib_02748_R1,Plate:MR024): 86 nM | potency estimated from few doses (compound concentrations:100 nM and 1000 nM (sheet 'Lestaurtinib' of Supplementary Table 1),run:Lestaurtinib_02748_R3,Plate:MR024): 98 nM | potency estimated from few doses (compound concentrations:100 nM and 1000 nM (sheet 'Lestaurtinib' of Supplementary Table 1),run:Lestaurtinib_02752_R1,Plate:MR025): 92.9 nM | potency estimated from few doses (compound concentrations:100 nM and 1000 nM (sheet 'Lestaurtinib' of Supplementary Table 1),run:Lestaurtinib_02752_R3,Plate:MR025): 99.3 nM | potency estimated from few doses (compound concentrations:100 nM and 1000 nM (sheet 'Lestaurtinib' of Supplementary Table 1),run:Lestaurtinib_02765_R3,Plate:MR026): 82.4 nM | potency estimated from few doses (compound concentrations:100 nM and 1000 nM (sheet 'Lestaurtinib' of Supplementary Table 1),run:Lestaurtinib_02766_R1,Plate:MR027): 99.2 nM
